Test results published in PubChem BioAssay (NCI).
Compounds without any hit were thinned out: in the full panel of roughly 79,000, 15% have a hit. Values without a mark were called inactive. Activity calls are given as the source filed them. Cut-off read from the data, not from the text of the source: active = growth inhibition above about 70%; inactive = the rest.

assay: NCI Yeast Anticancer Drug Screen. Data for the rad50 strain (AID 155);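 note: 0% = growth of vehicle-only cultures of the same strain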; conditions: S. cerevisiae rad50 strain growth inhibition; at 50.0 µM; active compounds read high
How it was run: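 DNA repair mutant yeast, compound exposure, growth read-out; inhibition is taken relative to vehicle.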

Compound | growth inhibition
COc1cc(C=C2C(=O)NC(=S)NC2=O)cc(OC)c1OC | 5.05%
O[As](O)O.S=C(S)c1ccccc1S | 7.55%
Cc1ccccc1-n1c(/C=C\c2ccccn2)nc2ccccc2c1=O | 36.7%
S=C1c2ccc(Cl)cc2-n2cnnc2C2CSCN12 (stereo not drawn) | -4.1%
CC[As](=O)(O)c1ccc(OC)c(I)c1 | 1.75%
COc1cc(C2(C)CCCCC2)c(OC)cc1C1(C)CCCCC1 | -8.1%
O=C(c1ccccc1)N1CC1 | 6.1%
CNC(C)Cc1ccccc1OC (stereo not drawn) | -10.8%
O=C(CP(=O)(O)O)c1cccs1 | -10.6%
CC1CCC2C(C)C(=O)OC3OC4(C)CCC1C32OO4 (stereo not drawn) | -7.55%
Cc1cc(C)c(C(=O)O)c(C)c1.[Hg] | 99.6% (active)
O=C1CCCCC1CN1CCCCC1 (stereo not drawn) | 4.8%
O=[As](O)(O)c1cccc(Cl)c1 | 9.3%
CN(C)c1ccc(NP(=O)(Nc2ccc(N(C)C)cc2)N(CCCl)CCCl)cc1 | 24.2%
CC(C)c1cccc(C(C)C)c1O | 22.2%
COC(=O)CN(CCCl)P1(=O)OCCCN1CCCl (stereo not drawn) | -17.4%
C=CCn1nnnc1N | -4.3%
CN(C)CCNC(=O)c1ccc(N(CCCl)CCCl)c([N+](=O)[O-])c1[N+](=O)[O-] | 36.4%
C1C[OH+]CC[OH+]CC[OH+]CC[OH+]CC[OH+]1.[Cl-].[V] | -13.2%
Cc1ccc(C(=O)Nc2ccc(CP(=O)(O)O)cc2)cc1NC(=O)c1cccc(NC(=O)Nc2cccc(C(=O)Nc3cc(C(=O)Nc4ccc(CP(=O)(O)O)cc4)ccc3C)c2)c1 | -0.5%

Compound | growth inhibition
Oc1ccccc1C=NCCN=Cc1ccccc1O.[Fe] | 11.8%
CCC(Br)C(=O)OCCCl (stereo not drawn) | 12%
C[CH2][Sn](/[CH]=C\CO)([CH2]C)[CH2]C | 63%
O=NN1CCCCC1 | -18.2%
Cc1cc(C)c(O)c(C)c1 | 10.2%
C[N+]12C(=O)CC3OCC=C4C[N+]5(C)CCC6(c7ccccc71)C2C3C4CC65O (stereo not drawn) | -13.8%
C(=NCCN=CC1CCCC[N-]1)C1CCCC[N-]1.[Cu+2].[O-][Cl+3]([O-])([O-])O (stereo not drawn) | 79.8% (active)
CCOP(C)(=O)C(N)Cc1ccc(OC)c(OC)c1 (stereo not drawn) | -39.6%
Cc1ccc([P+](=O)O)cc1Cl | -12.1%
CCP(=S)(CC)P(=S)(CC)CC | -1.35%
C(=C\C1CC2CCCN2O1)/c1ccccc1 (stereo not drawn) | 39.9%
C[C@]12CC[C@@H]3C4=CC(=O)CC[C@@H]4CC[C@H]3[C@@H]1CC[C@@H]2O | -4.3%
O=C(O)C(CSC(c1ccccc1)(c1ccccc1)c1ccccc1)N1C(=O)c2ccccc2C1=O (stereo not drawn) | 98.8% (active)
CCC[As](=O)(O)CC[As](=O)(O)CCC | 15.8%
NC(=O)Oc1ccccc1 | -4.5%
NC(=O)c1cc([N+](=O)[O-])c(N(CCCl)CCCl)c([N+](=O)[O-])c1 | 13.8%
O=C(c1ccccc1)P(C(=O)c1ccccc1)C(=O)c1ccccc1 | 10.9%
CC(O)C[As](=O)(O)c1cccc(Cl)c1 (stereo not drawn) | 2.05%
NC(CP(=O)(O)O)C(=O)O (stereo not drawn) | 0.4%

assay: NCI Yeast Anticancer Drug Screen. Data for the mec2-1 strain (AID 157); conditions: S. cerevisiae mec2-1 strain, at 50.0 µM, active compounds read high
How it was run: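 Compounds were applied to mec2-1 yeast cells. Their growth was then compared with that of vehicle-treated cultures to give growth inhibition.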

Compound | growth inhibition
COc1cc(C=C2C(=O)NC(=S)NC2=O)cc(OC)c1OC | -15.9%
O[As](O)O.S=C(S)c1ccccc1S | -13%
Cc1ccccc1-n1c(/C=C\c2ccccn2)nc2ccccc2c1=O | 8.65%
S=C1c2ccc(Cl)cc2-n2cnnc2C2CSCN12 (stereo not drawn) | 10.8%
CC[As](=O)(O)c1ccc(OC)c(I)c1 | -15.3%
COc1cc(C2(C)CCCCC2)c(OC)cc1C1(C)CCCCC1 | 1.25%
O=C(c1ccccc1)N1CC1 | 33.9%
CNC(C)Cc1ccccc1OC (stereo not drawn) | -12.4%
O=C(CP(=O)(O)O)c1cccs1 | -10.3%
CC1CCC2C(C)C(=O)OC3OC4(C)CCC1C32OO4 (stereo not drawn) | 4.2%
Cc1cc(C)c(C(=O)O)c(C)c1.[Hg] | 99.8% (active)
O=C1CCCCC1CN1CCCCC1 (stereo not drawn) | -3.2%
O=[As](O)(O)c1cccc(Cl)c1 | -0.25%
CN(C)c1ccc(NP(=O)(Nc2ccc(N(C)C)cc2)N(CCCl)CCCl)cc1 | 2.1%
CC(C)c1cccc(C(C)C)c1O | 26%
COC(=O)CN(CCCl)P1(=O)OCCCN1CCCl (stereo not drawn) | -1.1%
C=CCn1nnnc1N | -16.8%
CN(C)CCNC(=O)c1ccc(N(CCCl)CCCl)c([N+](=O)[O-])c1[N+](=O)[O-] | 20.4%
C1C[OH+]CC[OH+]CC[OH+]CC[OH+]CC[OH+]1.[Cl-].[V] | -6.25%
Cc1ccc(C(=O)Nc2ccc(CP(=O)(O)O)cc2)cc1NC(=O)c1cccc(NC(=O)Nc2cccc(C(=O)Nc3cc(C(=O)Nc4ccc(CP(=O)(O)O)cc4)ccc3C)c2)c1 | 0.95%

Compound | growth inhibition
Oc1ccccc1C=NCCN=Cc1ccccc1O.[Fe] | 22.2%
CCC(Br)C(=O)OCCCl (stereo not drawn) | 13.7%
C[CH2][Sn](/[CH]=C\CO)([CH2]C)[CH2]C | 77.8% (active)
O=NN1CCCCC1 | 7.1%
Cc1cc(C)c(O)c(C)c1 | -18.3%
C[N+]12C(=O)CC3OCC=C4C[N+]5(C)CCC6(c7ccccc71)C2C3C4CC65O (stereo not drawn) | -34.5%
C(=NCCN=CC1CCCC[N-]1)C1CCCC[N-]1.[Cu+2].[O-][Cl+3]([O-])([O-])O (stereo not drawn) | 71% (active)
CCOP(C)(=O)C(N)Cc1ccc(OC)c(OC)c1 (stereo not drawn) | -59.5%
Cc1ccc([P+](=O)O)cc1Cl | -3.75%
CCP(=S)(CC)P(=S)(CC)CC | -21.4%
C(=C\C1CC2CCCN2O1)/c1ccccc1 (stereo not drawn) | -20.5%
C[C@]12CC[C@@H]3C4=CC(=O)CC[C@@H]4CC[C@H]3[C@@H]1CC[C@@H]2O | -12.1%
O=C(O)C(CSC(c1ccccc1)(c1ccccc1)c1ccccc1)N1C(=O)c2ccccc2C1=O (stereo not drawn) | 99.2% (active)
CCC[As](=O)(O)CC[As](=O)(O)CCC | 34.2%
NC(=O)Oc1ccccc1 | -26.4%
NC(=O)c1cc([N+](=O)[O-])c(N(CCCl)CCCl)c([N+](=O)[O-])c1 | 17.1%
O=C(c1ccccc1)P(C(=O)c1ccccc1)C(=O)c1ccccc1 | -5.7%
CC(O)C[As](=O)(O)c1cccc(Cl)c1 (stereo not drawn) | 33.9%
NC(CP(=O)(O)O)C(=O)O (stereo not drawn) | 5.7%
